Measured values: the supplement of paper PMC10849652
The full data set covers some 8,800 targets. This sample favours those with a hit. About 0.5% of all pairs of compound and target were hits.

Columns and labels:
Assay in all cases: log2 fold change, soluble protein after heating vs DMSO (PISA); higher = thermal stabilisation; K562 lysate, 10 uM; active = over 0.2 and 3.5 SD of the protein, either way, in both replicates (recomputed)
[1] = compound: C1=CC=C(C=C1)[C@H](COC2=CC3=C(C=C2)NC(=O)N3)NC(=O)C4=CC=CN(C4=O)CC5=CC(=C(C=C5)F)F
Procedure, shortened: (§1)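 Pellets of K562 cells were dounce-homogenised in PBS pH 7.4 with 1 mM MgCl2, and the crude extract was held at 1 mg/mL protein for a 30 min treatment with 10 μM compound. Aliquots were heated for 3 min over 48°C-58°C and pooled before NP-40 was added to 0.5% at 4°C. The supernatant from 21,000xg for 90 min was quantified by TMTpro 16plex LC-MS/MS with channel sums equalised. Values are reported from duplicates as log-two fold change in thermal stability relative to solvent controls.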

[2] = compound: CC1=C(SC2=C1C(=N[C@H](C3=NN=C(N32)C)CC(=O)N)C4=CC=C(C=C4)Cl)C
Procedure, shortened: as §1

[3] = compound: CC1=C2C(=CC=C1)N=C(N(C2=O)C3=CC=CC=C3C)CN4C=NC5=C(N=CN=C54)N
Procedure, shortened: as §1

[4] = compound: Cc1sc2c(c1C)C(c1ccc(Cl)cc1)=N[C@@H](CC(=O)OC(C)(C)C)c1nnc(C)n1-2
Procedure, shortened: as §1

[5] = compound: c1ccc([C@@H]2C[C@H]2NC2CCNCC2)cc1
Procedure, shortened: as §1

Measured: log2 fold change

AIMP2 isoform 2 (UniProt Q13155)
UniProt Q13155, sequence (Q13155 whole entry, looked up): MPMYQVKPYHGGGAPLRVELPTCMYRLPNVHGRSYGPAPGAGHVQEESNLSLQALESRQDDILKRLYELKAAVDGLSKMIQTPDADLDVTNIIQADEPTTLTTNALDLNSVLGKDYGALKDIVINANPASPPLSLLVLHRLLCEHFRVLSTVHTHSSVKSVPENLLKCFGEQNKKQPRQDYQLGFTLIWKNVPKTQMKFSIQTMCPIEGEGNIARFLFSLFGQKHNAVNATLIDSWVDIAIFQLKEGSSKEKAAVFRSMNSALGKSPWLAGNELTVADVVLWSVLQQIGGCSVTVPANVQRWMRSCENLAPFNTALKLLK
inactive: [1] 0.182 | [2] 0.029

ANKRD54 (UniProt Q6NXT1)
UniProt Q6NXT1, sequence (Q6NXT1 whole entry, looked up): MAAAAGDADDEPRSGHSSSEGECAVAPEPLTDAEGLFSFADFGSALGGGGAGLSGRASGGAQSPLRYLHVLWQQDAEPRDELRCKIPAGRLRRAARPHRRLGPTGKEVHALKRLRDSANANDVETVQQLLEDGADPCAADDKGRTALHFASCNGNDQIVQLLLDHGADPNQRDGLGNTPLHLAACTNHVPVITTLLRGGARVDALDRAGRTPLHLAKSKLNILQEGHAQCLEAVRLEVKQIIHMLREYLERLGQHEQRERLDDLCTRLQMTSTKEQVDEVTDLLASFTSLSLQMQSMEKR
inactive: [1] 0.011 | [2] -0.04 | [3] 0.038 | [4] -0.042 | [5] -0.024

ABHD12 isoform 2 (UniProt Q8N2K0)
UniProt Q8N2K0, sequence (Q8N2K0 whole entry, looked up): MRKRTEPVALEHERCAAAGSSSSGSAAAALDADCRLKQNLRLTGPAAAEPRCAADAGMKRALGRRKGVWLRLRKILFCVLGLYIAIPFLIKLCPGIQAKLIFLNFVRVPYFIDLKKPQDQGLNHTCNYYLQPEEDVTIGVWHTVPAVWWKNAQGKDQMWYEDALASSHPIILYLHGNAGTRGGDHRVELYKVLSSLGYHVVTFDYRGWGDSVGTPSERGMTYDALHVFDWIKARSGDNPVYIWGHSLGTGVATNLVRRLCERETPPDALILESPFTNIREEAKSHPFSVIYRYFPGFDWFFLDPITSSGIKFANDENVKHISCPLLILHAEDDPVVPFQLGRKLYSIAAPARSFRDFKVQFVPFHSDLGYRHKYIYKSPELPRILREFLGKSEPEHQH
inactive: [1] 0.008 | [2] 0.042 | [3] 0.003 | [4] 0.031 | [5] 0.042

ACYP1 (UniProt P07311)
UniProt P07311, sequence (P07311 whole entry, looked up): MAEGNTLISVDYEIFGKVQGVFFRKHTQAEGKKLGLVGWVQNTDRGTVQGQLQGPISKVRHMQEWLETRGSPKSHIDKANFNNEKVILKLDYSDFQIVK
inactive: [1] 0.019 | [2] -0.026 | [3] -0.036 | [4] 0.022 | [5] 0.052

ACAA1 (UniProt P09110)
UniProt P09110, sequence (P09110 whole entry, looked up): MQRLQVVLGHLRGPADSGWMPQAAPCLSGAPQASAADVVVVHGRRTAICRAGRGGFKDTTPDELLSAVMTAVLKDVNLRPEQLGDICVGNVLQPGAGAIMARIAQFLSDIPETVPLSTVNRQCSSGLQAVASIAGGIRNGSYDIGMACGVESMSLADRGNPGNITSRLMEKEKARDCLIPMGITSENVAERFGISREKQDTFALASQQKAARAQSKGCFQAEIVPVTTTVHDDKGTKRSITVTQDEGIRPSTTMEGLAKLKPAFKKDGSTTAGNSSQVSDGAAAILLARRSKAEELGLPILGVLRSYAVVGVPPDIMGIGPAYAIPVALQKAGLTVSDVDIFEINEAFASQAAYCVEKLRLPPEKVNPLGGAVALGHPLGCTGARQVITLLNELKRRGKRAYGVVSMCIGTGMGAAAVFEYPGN
inactive: [1] -0.004 | [2] 0.007 | [3] -0.005 | [4] 0.046 | [5] -0.003

AK1 (UniProt P00568)
UniProt P00568, sequence (P00568 whole entry, looked up): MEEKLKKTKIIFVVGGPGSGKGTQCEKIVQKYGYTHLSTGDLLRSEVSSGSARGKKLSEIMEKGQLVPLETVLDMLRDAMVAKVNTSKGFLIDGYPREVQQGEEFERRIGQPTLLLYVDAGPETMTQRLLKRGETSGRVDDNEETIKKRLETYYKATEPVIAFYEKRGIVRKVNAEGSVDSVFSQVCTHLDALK
inactive: [1] -0.032 | [2] 0.024 | [3] -0.009 | [4] 0.012 | [5] 0.2

ANLN (UniProt Q9NQW6)
UniProt Q9NQW6, sequence (Q9NQW6 whole entry, looked up): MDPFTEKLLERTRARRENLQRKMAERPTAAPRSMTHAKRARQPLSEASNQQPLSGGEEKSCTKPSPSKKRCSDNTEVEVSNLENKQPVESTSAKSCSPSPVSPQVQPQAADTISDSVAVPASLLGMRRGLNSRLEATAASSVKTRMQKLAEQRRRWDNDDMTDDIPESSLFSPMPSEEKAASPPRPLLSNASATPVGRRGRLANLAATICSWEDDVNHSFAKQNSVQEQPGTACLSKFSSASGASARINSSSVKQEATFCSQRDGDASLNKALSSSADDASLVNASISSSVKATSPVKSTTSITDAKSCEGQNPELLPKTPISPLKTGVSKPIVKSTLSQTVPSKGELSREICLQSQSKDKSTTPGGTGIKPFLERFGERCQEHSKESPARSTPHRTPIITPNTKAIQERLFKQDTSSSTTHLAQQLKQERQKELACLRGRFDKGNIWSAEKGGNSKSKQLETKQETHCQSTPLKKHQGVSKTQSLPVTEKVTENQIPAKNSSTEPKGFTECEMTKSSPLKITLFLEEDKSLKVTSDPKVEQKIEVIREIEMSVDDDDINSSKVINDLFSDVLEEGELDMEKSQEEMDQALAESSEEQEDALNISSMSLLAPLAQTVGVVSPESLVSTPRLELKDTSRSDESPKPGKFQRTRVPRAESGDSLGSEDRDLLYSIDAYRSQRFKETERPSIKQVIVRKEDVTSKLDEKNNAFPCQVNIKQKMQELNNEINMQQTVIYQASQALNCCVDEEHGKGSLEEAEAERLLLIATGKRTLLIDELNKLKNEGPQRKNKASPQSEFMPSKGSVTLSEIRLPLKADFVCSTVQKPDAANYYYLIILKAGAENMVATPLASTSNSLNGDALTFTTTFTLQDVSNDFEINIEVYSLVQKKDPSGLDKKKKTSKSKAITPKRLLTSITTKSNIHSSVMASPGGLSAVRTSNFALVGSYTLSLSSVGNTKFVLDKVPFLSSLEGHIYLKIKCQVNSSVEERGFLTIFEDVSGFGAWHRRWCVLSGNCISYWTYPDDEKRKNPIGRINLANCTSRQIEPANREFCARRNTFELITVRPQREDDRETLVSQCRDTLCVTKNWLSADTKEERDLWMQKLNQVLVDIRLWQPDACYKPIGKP
inactive: [1] 0.04 | [2] -0.014 | [3] 0.053 | [4] 0.015 | [5] 0.005

ALDH1A1 (UniProt P00352)
UniProt P00352, sequence (P00352 whole entry, looked up): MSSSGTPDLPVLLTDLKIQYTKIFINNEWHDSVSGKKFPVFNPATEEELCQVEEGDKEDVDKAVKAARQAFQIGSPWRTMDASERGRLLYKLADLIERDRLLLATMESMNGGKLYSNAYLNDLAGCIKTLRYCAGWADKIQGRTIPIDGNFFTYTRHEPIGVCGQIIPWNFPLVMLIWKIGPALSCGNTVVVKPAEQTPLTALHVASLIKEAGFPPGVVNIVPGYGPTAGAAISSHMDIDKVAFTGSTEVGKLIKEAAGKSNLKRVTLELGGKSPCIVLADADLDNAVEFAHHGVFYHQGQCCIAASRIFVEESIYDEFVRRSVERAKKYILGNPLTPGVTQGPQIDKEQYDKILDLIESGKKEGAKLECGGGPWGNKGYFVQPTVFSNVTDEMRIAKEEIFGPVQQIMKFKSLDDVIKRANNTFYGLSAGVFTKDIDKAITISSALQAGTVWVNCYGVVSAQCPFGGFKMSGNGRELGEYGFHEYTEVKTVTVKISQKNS
inactive: [1] -0.032 | [2] 0.006 | [3] -0.028 | [4] -0.011 | [5] 0.045

ARAP1 (UniProt Q96P48)
UniProt Q96P48, sequence (Q96P48 whole entry, looked up): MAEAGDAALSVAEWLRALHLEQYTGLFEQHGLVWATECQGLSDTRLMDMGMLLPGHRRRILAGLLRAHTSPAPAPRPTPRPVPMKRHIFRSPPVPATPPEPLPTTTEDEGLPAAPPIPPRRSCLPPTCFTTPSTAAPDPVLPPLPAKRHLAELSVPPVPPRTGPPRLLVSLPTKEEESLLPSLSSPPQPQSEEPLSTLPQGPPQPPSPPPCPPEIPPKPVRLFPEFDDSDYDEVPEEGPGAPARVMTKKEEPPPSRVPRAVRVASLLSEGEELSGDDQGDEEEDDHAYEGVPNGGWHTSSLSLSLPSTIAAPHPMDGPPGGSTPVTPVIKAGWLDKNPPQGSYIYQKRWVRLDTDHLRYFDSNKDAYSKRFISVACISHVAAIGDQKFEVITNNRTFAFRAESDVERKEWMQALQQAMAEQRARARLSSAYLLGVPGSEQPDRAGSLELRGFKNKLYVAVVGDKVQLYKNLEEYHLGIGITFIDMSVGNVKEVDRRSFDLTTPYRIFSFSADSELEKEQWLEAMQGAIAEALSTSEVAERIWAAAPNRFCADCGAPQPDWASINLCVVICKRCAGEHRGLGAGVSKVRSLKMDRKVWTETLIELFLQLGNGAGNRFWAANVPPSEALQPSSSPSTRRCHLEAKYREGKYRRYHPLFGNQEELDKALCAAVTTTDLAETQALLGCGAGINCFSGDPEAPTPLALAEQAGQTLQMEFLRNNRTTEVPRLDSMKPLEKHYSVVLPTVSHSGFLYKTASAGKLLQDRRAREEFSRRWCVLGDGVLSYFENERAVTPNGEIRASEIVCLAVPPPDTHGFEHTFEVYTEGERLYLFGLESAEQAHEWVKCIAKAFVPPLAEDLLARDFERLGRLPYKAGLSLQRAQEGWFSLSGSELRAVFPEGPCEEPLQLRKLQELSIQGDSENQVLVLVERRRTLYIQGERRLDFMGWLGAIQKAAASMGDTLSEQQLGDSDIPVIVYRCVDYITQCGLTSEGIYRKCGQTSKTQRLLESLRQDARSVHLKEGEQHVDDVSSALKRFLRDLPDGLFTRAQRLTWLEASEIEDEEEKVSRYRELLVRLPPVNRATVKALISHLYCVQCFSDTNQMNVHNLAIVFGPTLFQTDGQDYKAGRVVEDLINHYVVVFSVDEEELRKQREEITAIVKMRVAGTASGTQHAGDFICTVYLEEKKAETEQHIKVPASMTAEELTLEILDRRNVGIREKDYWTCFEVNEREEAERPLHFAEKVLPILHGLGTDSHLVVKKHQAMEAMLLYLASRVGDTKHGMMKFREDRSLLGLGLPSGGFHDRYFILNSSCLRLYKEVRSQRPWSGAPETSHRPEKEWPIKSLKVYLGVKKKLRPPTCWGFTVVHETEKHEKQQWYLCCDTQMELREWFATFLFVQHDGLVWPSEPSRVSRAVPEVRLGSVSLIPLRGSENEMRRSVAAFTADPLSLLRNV
inactive: [1] 0.022 | [2] -0.008 | [3] 0.048 | [4] 0.013 | [5] -0.015
